# Bioassay records (PubChem BioAssay)
# CHX counter: counter-screen for Shiga toxin inhibitors: cycloheximide protein synthesis inhibition | cell reporter, cycloheximide protein synthesis inhibition counterscreen | max response, % | 300,000 tested, 12% active | AID 2314; in the data active = max response mostly above about 13%, no sharp cut-off; inactive = mostly below about 14%; note: read at 38.3 µM for the half of the compounds with a filed dose; 0% is about no effect
# LmPK inh: LmPK (Leishmania mexicana) enzyme inhibition; Q27686; purified LmPK, Kinase-Glo ATP luminescence, 1 h; Potency, µM (titrated, usually from 57.5 µM), without a hit: at the top dose activity change, negative = inhibition, hits mostly inhibitors; 290,000 tested, 0.37% active; note: potency is the fitted concentration of half-maximal effect; % is set by controls: 0 for no effect and ±100 for the full control effect
# Target sequence (Q27686 whole entry, looked up): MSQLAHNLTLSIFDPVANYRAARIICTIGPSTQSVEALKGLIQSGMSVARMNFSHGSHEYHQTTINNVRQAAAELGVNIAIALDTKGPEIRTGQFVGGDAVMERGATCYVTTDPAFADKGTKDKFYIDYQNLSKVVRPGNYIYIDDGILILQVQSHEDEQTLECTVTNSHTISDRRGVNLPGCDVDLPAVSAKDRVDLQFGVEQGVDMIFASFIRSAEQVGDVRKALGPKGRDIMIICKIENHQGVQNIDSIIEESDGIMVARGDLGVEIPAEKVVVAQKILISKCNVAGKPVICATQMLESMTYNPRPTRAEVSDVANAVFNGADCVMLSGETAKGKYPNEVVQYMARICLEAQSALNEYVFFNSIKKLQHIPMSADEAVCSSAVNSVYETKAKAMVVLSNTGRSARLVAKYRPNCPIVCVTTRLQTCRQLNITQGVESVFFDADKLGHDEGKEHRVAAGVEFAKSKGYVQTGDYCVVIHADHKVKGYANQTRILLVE
#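 Kinase-Glo luminescence read after 1 h RT reaction of 0.1 nM LmPK with 0.5 mM PEP and 0.1 mM ADP. Activity scaled between uninhibited and enzyme-free controls.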
# FBPA Giardia inh: blocks Giardia fructose-bisphosphate aldolase activity; A8B2U2; purified Giardia FBPA; Potency, µM (titrated, usually from 59.6 µM), for inactives: at the top dose activity, negative = inhibition, most hits filed as inhibitors; 290,000 tested, 0.71% active; note: potency is the fitted concentration of half-maximal effect; % is set by controls: 0 for no effect and ±100 for the full control effect; nearly all actives have a fitted effect of over 55% in size
#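 Giardia FBPA (40 nM reagent) was preincubated 10 min at RT with compound (up to 57.5 uM final), then substrate plus GAPDH/TPI/NAD/arsenate coupling system with diaphorase/resazurin was added; resorufin fluorescence (525/598 nm) was read after 20 min.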
# Shiga toxin inh: Shiga toxin inhibition; Vero cells, Shiga toxin protein synthesis inhibition reporter; inhibition, % at 38.7 µM; 290,000 tested, 9.2% active; in the data active = inhibition mostly above about 28%, no sharp cut-off; inactive = mostly below about 43%; note: 0% is about no effect
# Tb PYK inh: T. brucei pyruvate kinase inhibition. 410,000 tested, 0.12% active. Potency, µM (top dose mostly 76.8 µM), for inactives: at the highest dose activity, negative = inhibition, actives largely listed as inhibitors. TbPYK enzyme, Kinase-Glo Plus ATP luminescence, 45 min. AID 624173. Q57TT1; note: potency is the fitted concentration of half-maximal effect; % is set by controls: 0 for no effect and ±100 for the full control effect; nearly all actives have a fitted effect of over 50% in size
#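 In this concentration-response screen, enzyme-free wells defined baseline while DMSO plates tracked drift. Each reaction combined TbPYK, substrate, compound and 130 uM ADP for 45 min at room temperature. Kinase-Glo Plus luminescence gave the signal.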
# RE007 growth inh: less growth of the S. pombe RE007 Vpr strain; Potency, µM (highest dose often 92.2 µM), without a hit: at the highest dose activity change, negative = less growth, usual class: inhibitors; S. pombe RE007 Vpr strain, BacTiter-Glo ATP luminescence, 24 h; 360,000 tested, 0.21% active; active = well fitted falling curve with a large enough effect; inconclusive = small, poorly fitted or top-dose-only effect; inactive = no such curve, though single readings can be large or run the other way; note: potency is the fitted concentration of half-maximal effect; % is set by controls: 0 for no effect and ±100 for the full control effect; nearly all actives have a fitted effect of over 50% in size
#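 Fission yeast RE007 carrying one integrated HIV-1 vpr copy, seeded at OD 0.01 in PMG+AL medium with 23 nL pinned compound. Grown 24 h at 30 degrees; viability read by BacTiter-Glo luminescence after 5 min.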
# An asterisk follows results filed as active; ? = inconclusive; · = no result shown; + = active, no number. The sample as a whole holds a higher share of hits than the screen did. Unless noted, calls come from the whole dose curve; as a rule, active = well fitted curve in the direction sought with a large enough effect; inconclusive = small, poorly fitted or top-dose-only effect, or another doubt; inactive = no such curve, though single readings can be large; an effect the other way counts as inactive or inconclusive.
SMILES,CHX counter,LmPK inh,FBPA Giardia inh,Shiga toxin inh,Tb PYK inh,RE007 growth inh
OC1Cc2ccccc2C1Nc1cccc(C(F)(F)F)c1 (centres undefined),·,·,·,·,-5%,-2%
CCOC(=O)c1cccc(NC(=O)c2cc3c(Cl)nc4ccc(C)cc4c3s2)c1,·,·,·,·,0%,·
O=C1C(C=Nc2ccccc2O)=C(O)c2ccccc21,32*,?,5%,51*,-11%,?
CCc1ccc(OCCOCCN2CCN(C)CC2)cc1,12,-1%,?,18,11%,-4%
Cc1ccc(C)c(OCCCC(=O)NC2CCCCC2)c1,-1,-2%,-6%,·,-17%,-20%
CC(=O)N1c2ccc(S(=O)(=O)N3CCCCC3)cc2CC1C(=O)Nc1ccc(F)cc1C (centres undefined),1,-8%,·,-5,-8%,-8%
CCCCc1ccc(Nc2ncnc3nc[nH]c23)cc1,23*,8%,0%,28,-8%,22%
O=C(NC1CCCCC1)c1cccs1,24*,5%,-1%,33,-5%,-17%
CC(=O)Nc1cccc(C(=O)OCc2ccccc2)c1,27*,0%,5%,74*,-14%,6%
Cc1c(C(=O)N(C)C2CCCCC2)sc2nc3ccc(N)cc3n12,31*,·,-15%,43*,·,·
O=C(/C=C/c1ccc(Cl)c(Cl)c1)NCCCn1ccnc1,25*,-3%,7%,51*,1%,-4%
CCOc1cccc(OCCCOc2ccccc2)c1,15*,-1%,1%,13,-5%,-6%
COC(=O)c1nnc(-c2ccccc2)nc1OC,5,-3%,0%,-9,-4%,-26%
CCc1ccccc1NC(=O)CN1C(=O)C2CCCN2c2ccc(S(=O)(=O)N(CC)CC)cc21 (centres undefined),·,·,·,·,-6%,·
N=C(N)n1cccn1,·,·,·,·,-2%,·
O=c1c2oc3nc4c(cc3c2ncn1CCCc1ccccc1)CCCC4,20*,0%,-3%,70*,-8%,0%
CCOC(=O)C1(CCc2ccccc2)CCN(C(=O)c2cnc(C)cn2)CC1,29*,3%,5%,83*,6%,-10%
COc1cccc2cc(C(=O)N3CCc4ccccc4C3)c(=O)oc12,24*,5%,-3%,39,-9%,-5%
CCOC(=O)Nc1ccc2nc3n(c(=O)c2c1)CCCCC3,31*,0%,-3%,45*,-18%,-4%
CCCCn1cc(S(=O)(=O)c2ccc(C)c(C)c2)c(=O)c2cc(F)c(N(CC)CC)cc21,·,·,·,·,3%,·
O=C(COc1ccc(Cl)cc1Cl)Nc1ccc(CN2CCOCC2)cc1,-1,-6%,12%,-2,0%,-9%
COC1=C(Nc2ccccc2)C(=O)c2ccccc2C1=O,19*,-15%,?,23*,6%,?
Cc1c(CCN)ccc2c1[nH]c1ccccc12,17*,2%,-4%,23,5%,-16%
O=C1CCN(CCc2ccccc2)CCN1C(CSc1ccc(Br)cc1)c1ccccc1 (centres undefined),33*,·,7%,41,·,·
CC(CCN1C(Nc2ccccc2)=NC[C@@H]1C)c1ccccc1 (some centres undefined),-3,0%,-6%,-5,-1%,-1%
O=C(NC(=S)N(Cc1ccccc1)Cc1ccccc1)C1CCCCC1,8,-3%,4%,-12,0%,13%
Clc1ccccc1Nc1ncnc(-n2cccc2)n1,62*,-11%,-4%,131*,0%,-7%
COCCn1c(SCC(=O)c2cc(C)n(C)c2C)nc2ccccc2c1=O,11*,-1%,-4%,39,1%,41%
O=C1c2ccccc2C(=O)N1Cc1ccc2c(c1)OCO2,8,-20%,5%,-18,-3%,17%
O=C(NCCc1ccc(Cl)cc1)c1ccc(CS(=O)(=O)Cc2ccc(Cl)cc2)o1,·,·,·,·,-9%,·
